Source: PubChem BioAssay AID2283234 (EPA ToxCast)
Results filed as inconclusive are left out. Activity calls are given as the source filed them. How the source made its calls: active means hit-call score of the fitted dose curve at least 0.9, where 1 is the maximum; inconclusive means response in the unintended direction; inactive means score below 0.9.

The compounds below were run against human Dual Specificity Styrosine-Phosphorylation-Regulated Kinase 1A (DYRK1a), DYRK1A (gene 1859) (UniProt Q13627) (assay: NVS_ENZ_hDYRK1a: NovaScreen (NVS) Enzymatic Assay for human Dual Specificity Styrosine-Phosphorylation-Regulated Kinase 1A (DYRK1a)).
Method: NVS_ENZ_hDYRK1a is a biochemical, single-readout assay that uses extracted gene-proteins in a cell-free assay. Measurements were taken 1 hour after chemical dosing in a 96-well plate.NVS_ENZ_hDYRK1a is one of one assay component(s) measured or calculated from the NVS_ENZ_hDYRK1a assay. It is designed to make measurements of enzyme activity, a form of enzyme reporter, as detected with fluorescence intensity signals by Fluorescence and electrophoretic mobility shift technology.Data from the assay component NVS_ENZ_hDYRK1a was analyzed into 1 assay endpoint. This assay endpoint, NVS_ENZ_hDYRK1a, was analyzed in the positive analysis fitting direction relative to DMSO as the negative control and baseline of activity. Using a type of enzyme reporter, loss-of-signal activity can be used to understand changes in the enzymatic activity as they relate to the gene DYRK1A. Furthermore, this assay endpoint can be referred to as a primary readout, because this assay has produced multiple assay endpoints where this one serves a enzymatic activity function. To generalize the intended target to other relatable targets, this assay endpoint is annotated to the kinase intended target family, where the subfamily is dual-specific kinase.
Binding assays used specific radioligands (tritiated, iodinated) with non-radioactive competitive displacement ligands in agonist or antagonist protocols (as indicated) and various reference compounds and inhibitors to titrate specific binding to receptors and transporters. Most enzyme assays (CYPs, kinases, phosphatases, proteases, HDACs) used recombinant protein and specific substrates (fluorescence mostly, some colorimetric and radioactive) and inhibitors, followed by a biochemical separation of substrate and product. All assays for the biochemical HTS were initially run in duplicate at a single concentration (10 uM for CYP450 assays and 25 uM for all others). […] Each assay was run with positive and negative controls, and concurrent controls on every plate. The follow-up (secondary) screen tested active chemical-pairs in concentration series, as well as a few additional assays not tested in the primary screen, some selected negative inactives, and several cases re-run in the concentration series for confirmatory purposes.
In the case of CC(C)(C)[C@@H](O)[C@@H](Cc1ccc(Cl)cc1)n1cncn1, the outcome is reported as “inactive”. S=C(S)NCCNC(=S)S.[Mn+2].[S-]C([S-])=NCCN=C([S-])[S-].[Zn+2] was tested, and the AC50 was 1.39 µM (active). With N#CSCSc1nc2ccccc2s1 the outcome was “inactive”. In the case of O=C(O)C1(C(=O)Nc2ccc(Cl)cc2Cl)CC1, the AC50 is reported as 5.11 µM (active). In the case of S=C([S-])NCCNC(=S)[S-].[Mn+2], the AC50 is reported as 6.02 µM (active).
